Assay outcomes as filed in PubChem.
EBV gp42 block = EBV gp42 inhibition; Q1HVG2; Fluorescence polarization binding assay, mP read-out; inhibition, % (tested at 21.74 µM); 220,000 tested, 0.42% active; in the data active = inhibition above about 50%
PABP FP inh = blocks human PABP binding to poly(A) RNA | P11940 | fluorescence polarization | calls only at 35 µM | 290,000 tested, 1% active | AID 2014;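 also: calls also rest on retests at 20 µM and on dose response follow-up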
Target sequence (P11940 whole entry, looked up): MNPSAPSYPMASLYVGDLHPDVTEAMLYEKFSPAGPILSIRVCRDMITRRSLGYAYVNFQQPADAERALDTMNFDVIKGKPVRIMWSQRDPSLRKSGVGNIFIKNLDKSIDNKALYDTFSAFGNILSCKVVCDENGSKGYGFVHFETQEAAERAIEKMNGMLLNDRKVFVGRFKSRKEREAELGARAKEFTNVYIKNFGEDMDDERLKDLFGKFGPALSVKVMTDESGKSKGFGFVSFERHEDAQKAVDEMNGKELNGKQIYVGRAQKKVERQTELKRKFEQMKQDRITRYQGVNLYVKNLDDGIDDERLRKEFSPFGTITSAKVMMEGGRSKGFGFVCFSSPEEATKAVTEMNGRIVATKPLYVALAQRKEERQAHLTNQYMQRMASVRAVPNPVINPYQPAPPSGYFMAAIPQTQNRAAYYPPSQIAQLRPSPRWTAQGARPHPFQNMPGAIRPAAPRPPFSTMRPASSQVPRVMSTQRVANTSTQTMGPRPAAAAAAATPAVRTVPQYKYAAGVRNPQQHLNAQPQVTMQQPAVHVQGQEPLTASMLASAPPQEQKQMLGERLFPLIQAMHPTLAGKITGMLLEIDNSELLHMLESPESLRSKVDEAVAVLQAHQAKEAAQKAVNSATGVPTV
eIF4E 4G PPI = blocks eIF4E binding to eIF4G. TR-FRET eIF4E-eIF4GI(517-606) binding, 2 h. AID 782. inhibition, % at 21.7 µM. 220,000 tested, 0.37% active. P63073+Q04637;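 active = inhibition above about 30%, limit read from the data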;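 also: 0% = full FRET control wells and 100% = background wells lacking eIF4GI fragment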
MLLE-PAM2 inh = blocks PAM2 peptide binding to the PABP1 MLLE domain | P11940 | GST-MLLE / FITC-PAM2 fluorescence polarization | inhibition, % at 20 µM | 360,000 tested, 0.36% active | AID 588489; in the data active = inhibition above about 35%, passing the limit was not always enough;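 also: plate controls were DMSO wells with GST-MLLE for no effect and wells lacking GST-MLLE protein for full effect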
eIF4H inh = inhibitors of RNA binding by human eIF4H. eIF4H fluorescence polarization binding assay. AID 2012. inhibition, % at 35 µM. Q15056. 290,000 tested, 0.94% active;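 also: calls also rest on retests at 20 µM and on dose response follow-up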
An asterisk follows results filed as active; i = inactive; ? = inconclusive; . = not tested or not shown; + = active, no number. A selection: hits, their analogues and other compounds. The true share with any hit is near 1.7%. Unless noted, no rule for the calls is given here.

SMILES	EBV gp42 block	PABP FP inh	eIF4E 4G PPI	MLLE-PAM2 inh	eIF4H inh
Cc1ccc2[nH]c3c(=O)n(CC(=O)NCc4ccco4)ncc3c2c1	.	i	.	-21.8	58.7*
CN(C)C(=O)c1ccc(NC(=O)COc2cccc(Oc3ccccc3)c2)cc1	.	+	.	-1.9	23.2
Cc1ccc(N(CC(=O)N/N=C/c2cccc(Br)c2)S(C)(=O)=O)cc1	-13.1	i	12.7	3.5	2.6
COc1ccc(S(=O)(=O)N(C)C(C)CCc2ccco2)cc1 (configuration not stated)	.	i	.	1.8	9.4
CCOC(=O)c1ccc2c(c1)N(C)C(=O)c1ccccc1S2	.	.	.	-148.4	.
C=CCn1c(SCC(=O)NCCO)nc2sc(C)c(C)c2c1=O	-13.7	i	-1.1	-18.5	-5.3
CC(C)(C)CC(C)(C)SSc1n[nH]c(=S)s1	.	.	.	-8.0	.
C/C(=N/N=C(\C)c1ccccc1O)c1ccccc1O	.	+	.	-11.7	85.9
Cc1occc1-c1nnc(SCC(=O)c2c[nH]c3ccccc23)n1C	144.0*	i	5.4	-6.8	5.3
COc1ccc(-c2nc(-c3ccc(Br)cc3)no2)c(OC)c1	-9.1	i	31.7*	-2.5	-8.7
Nc1nnc(SC2CC(=O)N(c3ccccc3)C2=O)s1 (configuration not stated)	-22.3	i	.	42.0*	1.5
O=C1c2ccccc2C(=O)N1CC1=CCS(=O)(=O)C1	-12.7	i	-0.7	39.1*	-7.1
COc1ccc(-c2cc(C(F)(F)F)c3c(n2)sc2c(O)cc(=O)[nH]c23)c(OC)c1	68.5*	i	15.3	-27.0	15.5
CCOC(=O)CSC1=C(C#N)C(c2ccccc2OCC)C(C#N)C(=O)N1 (configuration not stated)	-7.4	i	-0.8	-21.0	4.6
CCOC(=O)c1sc(=S)n(-c2ccccc2Cl)c1SC	-1.5	i	4.3	38.5*	-0.8
CNc1nc(-c2ccccc2)[n+](-c2ccc(C)cc2)s1	-12.8	i	39.5*	-48.0	-18.0
C/C(=N\Nc1ccc(C(=O)O)cc1)c1ccc2c(c1)Nc1ccccc1S2	-2.4	+	12.0	7.3	84.1*
CCNC(=O)NC(=O)CSc1ccc(S(=O)(=O)N2CCOCC2)cn1	.	.	.	19.0	.
CCC(=O)c1cc(Br)ccc1OCC(=O)N1CCN(S(=O)(=O)c2ccccc2)CC1	.	.	.	-3.2	.
COCCNC(=O)c1c(CS(=O)(=O)c2ccccc2)noc1C(=O)NCc1ccccc1	.	.	.	6.5	.
CCn1c(SCc2nc3sc(C(=O)O)c(C)c3c(=O)[nH]2)nc2ccccc21	19.1	+	30.0	-30.2	83.3*
COCCN(C(=O)c1cccc(OC)c1)c1nnc(-c2ccncc2)s1	-1.4	i	12.4	0.7	-3.5
COc1ccccc1N1C(=O)c2cccc3c(N(C)CCO)ccc(c23)C1=O	.	?	.	75.6	?
CCCN(CC(=O)Nc1cc(C)on1)CC(=O)Nc1ccccc1C	.	.	.	-2.4	.
COc1ccc(C2NC(=O)N(C)C3=C2C(=O)CC(C)(C)C3)cc1OC (configuration not stated)	-2.3	i	-8.2	-3.3	1.1
SMILES	EBV gp42 block	PABP FP inh	eIF4E 4G PPI	MLLE-PAM2 inh	eIF4H inh
CCOC(=O)/C=C1\SCC(=O)N1CC(O)CN1C(=O)CS/C1=C\C(=O)OCC	-13.2	+	-1.2	-10.9	?
O=C1C(Cl)=C(N2CCN(Cc3ccccc3)CC2)C(=O)N1Cc1ccccc1	-3.4	i	-3.5	64.8*	18.0
O=C1c2cccc3c([N+](=O)[O-])ccc(c23)C(=O)N1c1ccccn1	16.3	i	14.7	2.4	25.4
NC(=O)c1ccc(N2CCC(C(N)=O)CC2)c([N+](=O)[O-])c1	-13.3	+	-6.6	3.8	93.3*
CC(=O)Nc1cccc(OCC(=O)Nc2ccccc2)c1	-9.5	i	4.2	12.4	+
O=C1C2C3C=CC(C4CC34)C2C(=O)N1/N=C/c1ccc(-c2ccc(Cl)cc2[N+](=O)[O-])o1 (configuration not stated)	10.4	?	4.1	18.6	?
CCCCC(=O)N(C)c1c(CC)nc2c(OCC(=O)N3CCOCC3)cccn12	.	.	.	-53.7	.
O=C(NP(=O)(N1CCCC1)N1CCCC1)C1=C(N2CCOCC2)/C(=C/c2cccc([N+](=O)[O-])c2)CC1	15.5	i	0.6	2.0	44.8
NC(=O)C1CCN(C2=C(Cl)C(=O)c3ccccc3C2=O)CC1	-17.0	i	18.2	38.1	11.7
CC(CC(=O)N1CCN(S(=O)(=O)c2ccc([N+](=O)[O-])cc2)CC1)c1ccccc1 (configuration not stated)	.	.	.	-10.1	.
CC12CC3CC1C(C(=O)O2)C3C(=O)O (configuration not stated)	.	.	.	-7.4	.
Cc1cc(C(=O)CSc2nc3ccccc3[nH]2)c(C)n1Cc1ccco1	-3.0	+	18.7	-80.0	87.3*
CCCC(=O)NC(=S)Nc1cccc(Cl)c1N1CCCC1	14.5	i	-3.7	44.8*	0.7
Cc1c(C(=O)O)sc2nc(SCC(=O)Nc3ccc(S(=O)(=O)NCCCC(=O)O)cc3)[nH]c(=O)c12	-8.1	i	2.4	-0.8	1.1*
Cc1ccc(-c2cc(-c3ccc(C)o3)nc(N)c2C#N)cc1	4.3	?	11.7	-16.9	?
Cc1ccc2c(c1)-c1c(ssc1=S)C(C)(C)N2C(=O)CSc1nncn1C	-11.4	+	5.1	25.0	2.4*
COc1ccc(-c2nn(-c3ccccc3)cc2/C=C2/SC(=S)N(CCC(=O)O)C2=O)cc1	.	i	.	9.9	-14.4
OCc1c(Cl)nc2ccccn12	-3.2	+	-1.1	-12.8	-7.4
CC(=O)N[C@@H]1[C@@H](O)[C@@H]2OC(c3ccccc3)OC[C@H]2O[C@@H]1N=[N+]=[N-] (some centres not stated)	.	i	.	-0.6	2.8
S=C1NC[C@H](Cc2ccccc2)N1CCCCC1CCCCC1	-2.8	i	2.2	-72.8	-14.5
NC(=O)N(CCC(=O)O)c1ccccc1	-3.0	+	-2.5	4.3	62.9*
Cc1cccc(N2C(=O)CC(Sc3ccccc3C(=O)O)C2=O)c1 (configuration not stated)	-3.1	i	3.7	24.4	-1.7
COc1ccc(C2(C(=O)NCCc3ccccc3)CCCC2)cc1OC	.	i	.	9.8	1.9
O=C(NC(Cc1ccccc1)C(=O)O)/C(=C\c1ccco1)NC(=O)c1ccccc1 (configuration not stated)	-15.5	+	10.2	7.2	90.9*
CCN1C(=O)CC(Sc2ccccc2N)C1=O (configuration not stated)	-3.9	i	-0.8	7.5	0.8
